Measured values as given in PubChem BioAssay AID1851 (National Center for Advancing Translational Sciences (NCATS), 2009).
Out of some 16,000 compounds screened, about 5,700 (36%) were called active. Another 24% or so got no clear call; they are omitted. Some of the results follow. A number with no mark means an inactive call. The call rests on the fitted dose curve; in most records, active means well fitted curve in the direction sought with a large enough effect; inconclusive means small, poorly fitted or top-dose-only effect, or effect the other way; inactive means no such curve, though single readings can be large or run the other way.

Target: Cytochrome P450 1A2 (Homo sapiens) (UniProt P05177)
Sequence (P05177 whole entry, looked up): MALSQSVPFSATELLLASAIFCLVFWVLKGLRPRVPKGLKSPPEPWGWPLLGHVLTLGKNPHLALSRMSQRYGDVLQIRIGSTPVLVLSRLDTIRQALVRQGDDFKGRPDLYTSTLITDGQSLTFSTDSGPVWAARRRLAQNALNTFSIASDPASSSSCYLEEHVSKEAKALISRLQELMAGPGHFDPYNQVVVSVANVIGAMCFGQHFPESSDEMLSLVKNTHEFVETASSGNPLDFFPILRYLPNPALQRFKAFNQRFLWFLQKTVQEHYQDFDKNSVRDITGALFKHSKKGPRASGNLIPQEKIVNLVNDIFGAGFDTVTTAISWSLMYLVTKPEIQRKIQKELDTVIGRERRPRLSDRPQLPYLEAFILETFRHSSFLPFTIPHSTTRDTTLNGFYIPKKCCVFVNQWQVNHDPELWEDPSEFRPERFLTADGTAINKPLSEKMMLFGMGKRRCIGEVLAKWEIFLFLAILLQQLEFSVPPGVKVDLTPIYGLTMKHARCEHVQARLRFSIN
Assay: Cytochrome panel assay with activity outcomes
Details: recombinant CYP, pro-luciferin dealkylation, luminescence, p450-cyp1a2; series mostly up to 57.1 µM; activity, negative = inhibition: at the top concentration
On the % scale 0 is the no-effect control and ±100 the full control effect.

Structure (SMILES)	activity, negative = inhibition	AC50
CCOC(=O)N1CCN(S(=O)(=O)Cc2ccccc2)CC1	-29.3%	
CCn1c(-c2ccccc2Cl)nn(CC(=O)Nc2ccc(OC)cc2)c1=S	-22.8%	
Cc1c(Cl)c(S(N)(=O)=O)cc(S(N)(=O)=O)c1NC(=O)c1ccc(Cl)cc1	-2.26% [at 11.4 µM]	
CN(CC(=O)O)Cc1c(O)c(Cl)cc(Cl)c1Cl	-0.983% [at 2.29 µM]	
Cc1ccccc1CS(=O)(=O)Cc1ccc(C(=O)NCc2cccnc2)o1		10000 nM (active)
COc1cc(OC)c(C#N)c(S(=O)(=O)Cc2ccccc2)c1		15800 nM (active)
FC(F)(F)c1cc(C(F)(F)F)c2ccc(N/N=C/c3cccc(Cl)c3)nc2n1		2510 nM (active)
CN(C)S(=O)(=O)c1nc(Cl)c2[nH]cnc2n1	2.44% [at 11.4 µM]	
COCCNc1nc(-c2c(C)noc2C)nc2ccccc12		126 nM (active)
Cc1nnc(NC(=O)CSc2ncnc3c2cnn3-c2ccccc2C)s1	1.29%	
CO[C@@H]1COC(=O)CC=C[C@@H](C)[C@@H]2C=C[C@H](O)[C@@H](COC(=O)[C@H](C)NC(=O)CC=C[C@H]1C)O2	-7.89% [at 11.4 µM]	
N#C/C(=C\c1ccc(Cl)cc1)c1nc2ncccc2[nH]1		2000 nM (active)
COc1ccc(NC(=O)N2CC3(CCN(C(C)=O)CC3)C2)cc1	-1.08%	
CC(C)NC(=O)N1CCC2(CC1)CCN(C(=O)c1cc(C(F)(F)F)cc(C(F)(F)F)c1)CC2	2.82%	
Cn1c(=O)[nH]c(=O)c2c1nc(CN1CCOCC1)n2Cc1ccccc1	2.89%	
COC(=O)c1ccccc1NC(=O)c1ccc(Cn2cc(Cl)cn2)o1		1580 nM (active)
CCNC(=O)c1c(NC(C)=O)sc2c1CCCC2		1260 nM (active)
N[C@@H](Cc1cnc[nH]1)C(=O)O	-7.04%	
CC(=O)OCC(=O)[C@@]1(O)CC[C@@H]2[C@H]3CCC4=CC(=O)CC[C@]4(C)[C@]3(F)[C@@H](O)C[C@@]21C	-5.93% [at 25.6 µM]	
COc1ccc(NC(=O)N2CC[C@@]3(CCCNC3)C2)cc1	-8.34%	
CCN1C(=O)[C@H]2[C@H]3[C@H](O)[C@H](O)C/C(=N/O[C@@H]4O[C@@H](COC(C)=O)[C@@H](OC(C)=O)[C@@H](OC(C)=O)[C@H]4OC(C)=O)[C@@H]3CC[C@@H]2C1=O	-12.6% [at 11.4 µM]	
CC1(C)CC(=O)C2=C(C1)N(c1ccc(F)cc1)C(N)=C(C#N)C2c1cccs1 (centres undefined)	8.01%	
Clc1ccccc1C(Nc1cnccn1)Nc1cnccn1	-18% [at 2.29 µM]	
CCOc1ccccc1-n1nnnc1SCC(=O)Nc1cc(C)on1	-7% [at 11.4 µM]	
